PubChem BioAssay AID1276 (Columbia University Molecular Screening Center, 2008)
The whole screen tested about 190,000 compounds, of which about 2,000 (1.1%) were called active.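 How the source made its calls: active means activation above a set limit, based on mean plus 3 SD of controls (cut at about 140% in these data); inconclusive means one replicate above the limit, the other below; inactive means the rest.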 Only a selection was taken, and actives are over-represented in it overall.

Assay: activators of APP 5'UTR luciferase reporter, primary screen, SH-SY5Y cells (AID 1276)
Settings: SH-SY5Y APP 5'UTR luciferase reporter, luminescence; at 2 µM; hits give high values; zero percent = DMSO vehicle wells

activation, active:
COC(=O)c1sc(NC(=O)c2ccc(OC)cc2OC)nc1C 137%
O=C(CSc1nc2ccccc2[nH]1)c1cccs1 162%
CC1CN/C(=C\C(=O)c2ccc(Br)cc2)C(=O)N1 (centres undefined) 138%
COc1ccc(NC(=S)N2N=CCC2c2ccccc2)cc1 (centres undefined) 180%
O=c1c2c(nc3cc(-c4cccc(Cl)c4)[nH]n13)CCCC2 158%
COc1ccc(-n2ncc3c(N4CCc5ccccc54)ncnc32)cc1 204%
CCOc1ccc2nc(C(=O)N3CCCC(C)C3)sc2c1 (centres undefined) 158%
Cc1ccc(NC(=O)c2csc3c2CCCC3)cc1 232%
Cc1ccccc1Nc1nc(N)nc(CSc2ccccc2)n1 159%
CCCCOc1ccc(-c2nnc(-c3ccco3)o2)cc1 136%
COc1cc(SC)ccc1C(=O)Nc1cc(C)ccn1 220%
COc1ccccc1NC(=O)c1ccc(C)s1 141%
O=C(c1cnn2ccccc12)N1CCc2ccccc21 145%
C/C(=N\Nc1ncc(Cl)cc1Cl)c1cccs1 154%
NC(=O)Cc1ccc2sc(-c3ccccc3)nc2c1 140%
O=C(Nc1ccc2sc3ccccc3c(=O)c2c1)c1ccccc1Cl 221%
O=C(Nc1ccn(Cc2ccccc2)n1)c1cccc(F)c1 197%
C(=N\Nc1ccc2ccccc2n1)/c1ccc2c(c1)OCO2 227%
Cc1cc(O)c(NC(=O)c2ccc(C)c([N+](=O)[O-])c2)cc1C 142%
COc1ccc(-c2cn3ccsc3n2)cc1 135%
Cc1csc(SCC(=O)Nc2sccc2C#N)n1 192%

activation, inactive:
C=CCSc1nc2ccccc2[nH]1 15.8%
CN1CCN(/N=C2/C(=O)Nc3ccc([N+](=O)[O-])cc32)CC1 13.5%
O=C(NNC(=S)NCCCN1CCOCC1)c1ccncc1 1.62%
COc1ccc2nc(Nc3nc(-c4ccncc4)cs3)sc2c1 65.1%
CCOC(=O)CN/C=C(\C#N)c1ccc(F)cc1 29.2%
CCOCCCNC(=O)C(=O)NCCCOCC -1.33%
CCOC(=O)c1ccccc1NC(=O)CSc1nc2ccccc2c(=O)[nH]1 -2.72%
CCC(C)NCC(=O)Nc1ccc([N+](=O)[O-])cc1C(=O)Nc1ccccc1F (centres undefined) -0.05%
COC(=O)CSc1nc(C)c2ccc(OC)cc2n1 0.88%
Cc1cc(C)nc(N2CCC(C(=O)Nc3ccc4c(c3)OCCO4)CC2)n1 2.98%
CCN1CCC2(CCN(Cc3cn[nH]c3-c3ccc(OC)c(F)c3)C2)C1 (centres undefined) -14.3%
COCCSc1nnc(NC(=O)c2cc(OC)c(OC)cc2[N+](=O)[O-])s1 5.07%
CCCCc1nnc(NC(=O)CSc2nc(N)cc(=O)[nH]2)s1 -0.9%
C/C(=N/NC(=O)CCc1ccccc1)c1ccco1 10.2%
CCCCSc1nnc(-c2ccc(C)cc2)o1 115%
CN1CCCC(OC(=O)COc2ccc(Br)cc2)C1 (centres undefined) 3.06%
CSc1ncccc1C(=O)Nc1nc2ccc(F)cc2s1 52.4%
CCOC(=O)CCCN1CC(O)=C(c2nc3ccccc3s2)C1=N -7.28%
O=C(O)Cc1sc(-c2ccc(C(=O)O)cc2)nc1-c1ccccc1 19.5%
Cc1ccnc(N2CCCC(C(=O)Nc3cc(F)ccc3C)C2)n1 (centres undefined) 30.3%
CCC(C)NC(=O)Cn1nc(C(F)(F)F)c2c1CCC2 (centres undefined) -3.33%
NS(=O)(=O)c1ccc(NC(=O)COC(=O)C2(c3ccc(F)cc3)CCCC2)cc1 5.99%
O=C(O)c1ccc2c(c1)C(=O)N(c1ccc(/C=C/C(=O)c3ccccc3)cc1)C2=O 19.3%
O=C(Nc1nc(-c2cccnc2)cs1)c1ccccc1F 61.5%
O=C(CN1CCN(c2ccc(O)cc2)CC1)Nc1cc(S(=O)(=O)N2CCOCC2)ccc1Cl 2.42%
Cc1coc(C)c1C(=O)CC1(O)C(=O)N(C)c2ccc(Cl)cc21 (centres undefined) 12.3%
Cc1ccc(C(=O)NNC(=O)c2cccs2)cc1 38.8%
CC(=O)Nc1cccc(C(=O)Nc2nc(C)cs2)c1 30.8%
C=CCNC(=S)N1CCN(CCN=Cc2c(C)[nH]n(-c3ccc([N+](=O)[O-])cc3)c2=O)CC1 1.34%
Cc1cc(CNCc2c(C(=O)N(C)Cc3ccccc3)nc3ccccn23)nn1C 7.64%
CCn1ccnc1CN(C)Cc1nc(-c2ccc3c(c2)OCO3)no1 14.5%
O=C(c1cccc(C(=O)N2CCc3ccccc32)n1)N1CCc2ccccc21 -32.2%
Cc1cccc(C(=O)c2cccc(C)c2)c1 7.97%
COc1ccccc1/C=N\Nc1cc(C)nc(-n2nc(C)cc2C)n1 -3.23%
COc1ccc(C2=NOC(COC(=O)c3ccc4ccccc4n3)C2)cc1 (centres undefined) 16.6%
COc1ccc(C2=NOC3(CC(=O)N(c4ccc(C)cc4)C3=O)C2)cc1 (centres undefined) -3.01%
COc1c(Cl)cc(C(=O)Nc2ccc(Cl)cn2)cc1Cl 34.7%
CCC(=O)Oc1cccc(C(=O)Nc2ccc(-c3nnc(-c4ccco4)o3)cc2)c1 92.5%
Cc1nonc1NC(=O)CSc1nc2ccccc2cc1C#N 15.1%
COCc1nnc(NC(=O)c2ccc3c(c2)OCO3)s1 61.2%
N/C(=N\OC(=O)Cc1ccc([N+](=O)[O-])cc1)c1ccccn1 60.6%
O=C(Nc1cccc(S(=O)(=O)Nc2ccc(Cl)cc2)c1)c1ccc2c(c1)OCCO2 -20.6%
CCc1ccc(NC(=O)N2CCN(c3ccccc3)CC2)cc1 1.57%
c1ccc(Nc2nc(N3CCOCC3)c3ccccc3n2)cc1 7.27%
O=C(Nc1nc2ccc(S(=O)(=O)N3CCCC3)cc2s1)C1CCCO1 (centres undefined) 2.99%
O=C(N/N=C/c1cc2c(cc1Br)OCO2)C1COc2ccccc2O1 (centres undefined) -5.77%
CCOC(=O)CSC1=N/C(=C/c2ccc(-n3cncn3)cc2)C(=O)N1C(C)=O -12%
O=C(NNS(=O)(=O)c1ccc(F)cc1)c1cnccn1 3.72%
Cc1[nH]c2c(C(=O)N3CCCC(CCC(=O)NCc4ccccc4F)C3)cccc2c1C (centres undefined) 17.2%
O=C(CCC1CCCN(C(=O)Cc2ccc(F)cc2)C1)N1CCN(c2ccccn2)CC1 (centres undefined) 10.5%
CSCC[C@H](NC(=O)NC1CCCC1)C(=O)O -20.9%
CCc1cccc(CC)c1NC(=O)COc1ccccc1C(=O)c1cc(C#N)c(=O)n(C2CCCCC2)c1 12.3%
NC(=O)C1CCN(Cc2nc3c(Br)cc(Br)cc3c(=O)[nH]2)CC1 4.38%
O=C(Nc1ccn(Cc2ccc(F)cc2)n1)c1ccncc1 -11.3%
O=C(Nc1ccc(N2CCOCC2)cc1)c1ccc(-c2ccccc2[N+](=O)[O-])o1 17.6%
Cc1cc(C)c(NC(=O)c2oc3ccccc3c2COc2ccccc2)c(C)c1 -0.13%
CC(C)N1CCC(NC(=O)Nc2ccccc2)CC1 15.8%
Cc1c(C2=CCN(S(=O)(=O)c3ccc(Cl)cc3)CC2)c2ccccc2n1C -2.27%
Cc1ccc(NC(=O)c2cc(-c3ccc(C)o3)nc3ccccc23)nc1 -0.92%
COc1ccccc1Oc1ccc(N/C=C2/CCCC2=O)cc1 17.2%
COc1cccc(-n2c(=S)[nH]c3c(oc4ccccc43)c2=O)c1 23%
O=c1cc(CSc2ccc(Cl)cc2)nc(N2CCOCC2)[nH]1 6.36%
COc1cc(SC)ccc1C(=O)Nc1nc(C)cs1 57.9%
CN1CCNC(=O)C1CC(=O)NCCC1=CCCCC1 (centres undefined) 9.01%
CC(=O)n1cc([C@@H]2C=C(C(=O)N3CCN(Cc4ccc5c(c4)OCO5)CC3)O[C@H](OCc3ccc(CO)cc3)C2)c2ccccc21 -22.2%
O=C1C2C3C=CC(C3)C2C(=O)N1c1ccc(-c2nc3ccccc3c(=O)o2)cc1 (centres undefined) 3.88%
CC(OC(=O)c1ccccc1OCc1ccc(Cl)cc1)C(N)=O (centres undefined) 40.4%
COC(c1ccccc1)c1nnc(CCC(=O)N2CCN(CCOc3ccccc3)CC2)o1 (centres undefined) -7.19%
COc1ccc2oc(-c3cccc(NC(=O)CSc4ccc(Cl)cc4)c3)nc2c1 48.5%
O=S(=O)(Nc1ccccn1)c1cccc(S(=O)(=O)c2ccc(Cl)cc2)c1 8.9%
Cc1cccc(-n2c(C)cc(/C=N/NC(N)=S)c2C)c1 -0.81%
Cc1ccc(-c2nc3ccccc3[nH]2)cc1NC(=O)c1sc2ccccc2c1Cl -3.21%
C=CCO/N=C/C1=C(O)C(C(=O)OC)C(C)(C)CC1=O (centres undefined) 7.9%
COc1ccccc1N1CC(O)=C(c2nc3ccccc3s2)C1=N 1.68%
OCC1(Cc2ccccc2)CCN(Cc2cc3ccccc3o2)CC1 -8.13%
Cc1cc(C)c2nc(NC(=O)c3ccc4c(c3)OCO4)sc2c1 -8.57%
Cc1cc(C)c2nc(SCC(=O)N(C)C3CCS(=O)(=O)C3)cc(C)c2c1 (centres undefined) 11.6%
Cc1ccc(N=Cc2c(O)n(-c3nccs3)c(=O)c3ccccc23)c(C)c1 11.8%
